About 2,000 (36%) of roughly 5,500 compounds were called active. Another 18% or so got no clear call; they are omitted. Cut-off read from the data, not from the text of the source: active = normalized growth mostly below about 0.91 (no sharp cut-off); inconclusive = no clear call, values can overlap the other calls; inactive = mostly above about 0.92. The list shows a part of the results.
Test: chemical genetic growth profiling, strain panel (AID 1159580);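 note: tested at 20 µM; growth read once vehicle control cultures reached saturation at 30 °C; 1 = growth at the plate median or of vehicle wells; lower values mean less growth of the strain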
Conditions: S. cerevisiae deletion strains, growth OD
[1] = locus YAL013W, strain DEP1, hits give low values
[2] = locus YBR229C, strain ROT2, hits give low values
[3] = locus YDL101C, strain DUN1, hits give low values
[4] = locus YDL134C, strain PPH21, hits give low values
[5] = locus YDR150W, strain NUM1, hits give low values
[6] = locus YEL061C, strain CIN8, hits give low values
[7] = locus YGR078C, strain PAC10, hits give low values
[8] = locus YHR030C, strain SLT2, hits give low values
[9] = locus YHR087W, strain rtc3, hits give low values
[10] = locus YJR043C, strain POL32, hits give low values
[11] = locus YJR075W, strain HOC1, hits give low values
[12] = locus YLR039C, strain RIC1, hits give low values
[13] = locus YLR058C, strain SHM2 (second series), hits give low values
[14] = locus YLR085C, strain ARP6, hits give low values
[15] = locus YLR262C, strain YPT6, hits give low values
[16] = locus YML094W, strain GIM5, hits give low values
[17] = locus YMR219W, strain ESC1, hits give low values
[18] = locus YMR263W, strain SAP30, hits give low values
[19] = locus YNL153C, strain GIM3, hits give low values
[20] = locus YNL298W, strain CLA4 (second series), hits give low values
[21] = locus YNL322C, strain KRE1, hits give low values
[22] = locus YNR030W, strain Alg12, hits give low values
[23] = locus YPL055C, strain LGE1, hits give low values
[24] = locus YPL241C, strain CIN2, hits give low values
[25] = locus YPR135W, strain CTF4, hits give low values

Measured: normalized growth

COC(=O)/C(=C/N(C)C)Sc1cc(C)c(Cl)cc1Cl
inactive: [1] 0.945 | [2] 0.968 | [3] 1.01 | [4] 0.983 | [5] 0.958 | [6] 0.951 | [7] 0.979 | [9] 0.939 | [10] 0.983 | [11] 0.935 | [13] 0.939 | [14] 0.91 | [16] 0.914 | [17] 0.959 | [18] 0.946 | [19] 0.992 | [20] 0.925 | [22] 0.942 | locus YOL006C, strain TOP1, hits give low values 0.978 | [23] 0.922 | [24] 0.947 | [25] 0.747
active: [8] 0.296 | locus YKL190W, strain CNB1, hits give low values 0.91 | [12] 0.622 | [15] 0.587 | [21] 0.933

Cc1ccc(-c2csc(-c3cccnc3)n2)c(C)c1
inactive: locus YAR019C, strain CDC15, hits give low values 0.948 | locus YBL105C, strain PKC1, hits give low values 0.967 | locus YBR135W, strain CKS1, hits give low values 0.954 | locus YBR136W, strain MEC1, hits give low values 0.958 | locus YBR160W, strain CDC28, hits give low values 0.963 | locus YDL017W, strain CDC7, hits give low values 0.967 | locus YDL028C, strain MPS1, hits give low values 0.964 | [3] 0.938 | locus YDL108W, strain KIN28, hits give low values 0.964 | locus YDL132W, strain cdc53, hits give low values 0.946 | locus YDL214C, strain PRR2, hits give low values 0.88 | locus YDR052C, strain DBF4, hits give low values 0.96 | locus YDR054C, strain cdc34, hits give low values 0.943 | locus YDR226W, strain ADK1, hits give low values 0.964 | locus YDR477W, strain SNF1, hits give low values 0.87 | locus YER123W, strain YCK3, hits give low values 0.769 | locus YER133W, strain GLC7, hits give low values 0.85 | locus YFL009W, strain cdc4, hits give low values 0.954 | locus YFL029C, strain CAK1, hits give low values 0.943 | locus YFR003C, strain YPI1, hits give low values 0.959 | locus YFR019W, strain FAB1, hits give low values 0.821 | locus YFR028C, strain CDC14, hits give low values 0.947 | locus YGR040W, strain KSS1, hits give low values 0.832 | locus YGR052W, strain FMP48, hits give low values 0.933 | locus YGR092W, strain DBF2, hits give low values 0.737 | locus YHR079C, strain IRE1, hits give low values 0.839 | locus YHR082C, strain KSP1, hits give low values 0.901 | locus YHR205W, strain SCH9, hits give low values 0.886 | locus YIL147C, strain SLN1, hits give low values 0.957 | locus YJL095W, strain BCK1, hits give low values 0.772 | locus YJL128C, strain PBS2, hits give low values 0.946 | locus YJL157C, strain FAR1, hits give low values 0.898 | locus YJR016C, strain ILV3, hits give low values 0.956 | locus YJR066W, strain TOR1 (second series), hits give low values 0.796 | locus YJR066W, strain TOR1, hits give low values 0.833 | locus YKL048C, strain ELM1, hits give low values 0.939 | locus YKL067W, strain YNK1, hits give low values 0.897 | locus YKL101W, strain HSL1, hits give low values 0.914 | locus YKL193C, strain SDS22, hits give low values 0.945 | locus YKL203C, strain TOR2, hits give low values 0.847 | locus YLR133W, strain CKI1, hits give low values 0.905 | locus YLR403W, strain SFP1, hits give low values 0.809 | locus YML070W, strain DAK1, hits give low values 0.891 | locus YMR001C, strain CDC5, hits give low values 0.957 | locus YMR205C, strain PFK2 (second series), hits give low values 0.879 | locus YMR277W, strain FCP1, hits give low values 0.951 | locus YNL006W, strain LST8, hits give low values 0.96 | locus YNL020C, strain ARK1, hits give low values 0.898 | locus YNL161W, strain CBK1, hits give low values 0.96 | locus YNL183C, strain NPR1, hits give low values 0.826 | locus YNL207W, strain RIO2, hits give low values 0.935 | locus YNL222W, strain SSU72, hits give low values 0.955 | locus YNL307C, strain MCK1 (second series), hits give low values 0.862 | locus YOL078W, strain AVO1, hits give low values 0.953 | locus YOL136C, strain PFK27, hits give low values 0.894 | locus YOR061W, strain CKA2, hits give low values 0.912 | locus YOR119C, strain RIO1, hits give low values 0.881 | locus YOR231W, strain MKK1, hits give low values 0.841 | locus YOR329C, strain SCD5, hits give low values 0.951 | locus YPL031C, strain PHO85, hits give low values 0.832 | locus YPL153C, strain RAD53, hits give low values 0.838 | locus YPL204W, strain HRR25, hits give low values 0.796 | locus YPL209C, strain IPL1, hits give low values 0.955 | locus YPR025C, strain CCL1, hits give low values 0.959 | locus YPR106W, strain ISR1, hits give low values 0.957 | locus YPR111W, strain DBF20, hits give low values 0.966 | strain NNK1, hits give low values 0.947 | strain TSCII, hits give low values 0.948
active: [8] 0.763 | locus YLR113W, strain HOG1, hits give low values 0.854 | locus YPL256C, strain CLN2, hits give low values 0.849

CC(C)(C)c1ccc(-c2nc(-c3cc(C(C)(C)C)c(O)c(C(C)(C)C)c3)cs2)cc1
inactive: [1] 1.01 | [2] 1 | locus YCL061C, strain MRC1, hits give low values 1.03 | [3] 1.02 | [4] 1.02 | [5] 0.912 | [6] 1.03 | [7] 1.02 | [8] 1.09 | [9] 1.01 | locus YJL187C, strain SWE1, hits give low values 1.01 | [10] 1.01 | [11] 1.03 | [12] 1.08 | [13] 1.01 | [14] 1.21 | [15] 1.04 | [16] 1.03 | [17] 1.01 | [18] 0.947 | [19] 0.988 | [20] 1.05 | [21] 1.01 | [22] 1.03 | [23] 1.17 | [24] 1.13 | [25] 1.07

Reference: PubChem BioAssay AID1159580 (chemical genetic matrix, 2015)
